The source of these data is PubChem BioAssay (EPA / NIEHS).

Experiment [1] deals with human Esterase Plasma (ES), BCHE (gene 590) (UniProt P06276). The experiment in a line: NVS_ENZ_hES: NovaScreen (NVS) Enzymatic Assay for human Esterase Plasma (ES) (AID 2283157). The method, boiled down: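 Primary single-concentration screen at 25 uM in duplicate, then concentration-response to a 50 uM top dose. Human plasma esterase activity detected colorimetrically after 0.25 h incubation, with DMSO as baseline.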
Sequence of human Esterase Plasma (ES), BCHE (gene 590) (P06276 whole entry, looked up): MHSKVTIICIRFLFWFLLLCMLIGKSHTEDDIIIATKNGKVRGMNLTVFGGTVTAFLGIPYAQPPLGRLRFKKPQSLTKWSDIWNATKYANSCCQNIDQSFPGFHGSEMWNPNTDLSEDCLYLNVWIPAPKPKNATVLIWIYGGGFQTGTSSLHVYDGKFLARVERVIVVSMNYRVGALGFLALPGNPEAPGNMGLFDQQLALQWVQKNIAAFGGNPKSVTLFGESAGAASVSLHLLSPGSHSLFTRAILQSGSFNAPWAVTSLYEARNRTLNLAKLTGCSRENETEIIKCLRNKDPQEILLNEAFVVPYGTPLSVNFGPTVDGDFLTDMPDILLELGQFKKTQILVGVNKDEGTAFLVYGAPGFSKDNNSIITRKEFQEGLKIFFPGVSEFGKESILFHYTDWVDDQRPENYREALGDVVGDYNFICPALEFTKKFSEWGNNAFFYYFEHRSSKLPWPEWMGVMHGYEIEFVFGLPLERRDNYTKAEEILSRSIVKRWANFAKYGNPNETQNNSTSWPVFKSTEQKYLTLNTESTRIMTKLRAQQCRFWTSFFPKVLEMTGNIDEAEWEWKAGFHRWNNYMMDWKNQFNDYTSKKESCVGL

Experiment [2] concerns the target human IkappaB Kinase alpha (IKKa), CHUK (gene 1147) (UniProt O15111). The experiment in a line: NVS_ENZ_hIKKa: NovaScreen (NVS) Enzymatic Assay for human IkappaB Kinase alpha (IKKa) (AID 2283167). The essentials:
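Compounds first run in duplicate at 25 uM, those meeting threshold (e.g. 30% inhibition) retested to maximum 50 uM. Enzyme activity of recombinant IKKa measured by fluorescence with electrophoretic mobility shift separation, 1 hour post-dosing, DMSO baseline.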

The target in experiment [3] is human Matrix Metalloproteinase-2 (MMP2), MMP2 (gene 4313) (UniProt P08253). The experiment in a line: NVS_ENZ_hMMP2: NovaScreen (NVS) Enzymatic Assay for human Matrix Metalloproteinase-2 (MMP2) (AID 2283184). The method, boiled down: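 Compounds first screened in duplicate at a single 25 uM, with actives followed up in concentration series. Recombinant human MMP2 cleaves a fluorogenic substrate; fluorescence taken at 1 h, inhibition fitted relative to DMSO.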
Sequence of human Matrix Metalloproteinase-2 (MMP2), MMP2 (gene 4313) (P08253 whole entry, looked up): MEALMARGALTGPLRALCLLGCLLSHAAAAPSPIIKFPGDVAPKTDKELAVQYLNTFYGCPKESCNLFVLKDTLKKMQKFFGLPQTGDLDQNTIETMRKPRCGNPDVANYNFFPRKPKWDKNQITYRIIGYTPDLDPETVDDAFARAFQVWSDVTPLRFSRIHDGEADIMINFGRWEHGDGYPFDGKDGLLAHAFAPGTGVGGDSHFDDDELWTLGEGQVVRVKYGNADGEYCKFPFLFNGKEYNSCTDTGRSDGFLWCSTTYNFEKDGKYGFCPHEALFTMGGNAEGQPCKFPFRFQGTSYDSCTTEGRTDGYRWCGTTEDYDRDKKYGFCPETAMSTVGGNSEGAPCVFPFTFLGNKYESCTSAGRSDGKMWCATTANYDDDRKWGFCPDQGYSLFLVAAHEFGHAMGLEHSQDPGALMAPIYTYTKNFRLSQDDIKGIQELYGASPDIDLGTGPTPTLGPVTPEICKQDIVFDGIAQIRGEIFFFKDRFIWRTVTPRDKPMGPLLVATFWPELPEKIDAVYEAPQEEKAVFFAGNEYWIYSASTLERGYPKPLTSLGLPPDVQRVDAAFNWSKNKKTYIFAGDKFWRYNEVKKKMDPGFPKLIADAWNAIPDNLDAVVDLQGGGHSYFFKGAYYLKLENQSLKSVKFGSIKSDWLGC

In experiment [4] the target is human Insulin Receptor (InsR), INSR (gene 3643) (UniProt P06213). Description: NVS_ENZ_hInsR: NovaScreen (NVS) Enzymatic Assay for human Insulin Receptor (InsR) (AID 2283168). The essentials: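 Cell-free enzyme assay read 1 h post-dose by fluorescence after substrate/product mobility-shift separation. Duplicate 25 uM primary screen, then singleton concentration-response up to 50 uM for compounds passing threshold; loss of signal vs DMSO.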

Experiment [5] concerns the target human Janus Kinase 2 (Jak2), JAK2 (gene 3717) (UniProt O60674). Description: NVS_ENZ_hJak2: NovaScreen (NVS) Enzymatic Assay for human Janus Kinase 2 (Jak2) (AID 2283169). The method, boiled down:
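Single-point duplicate screen at 25 uM, with hits run in concentration series to a 50 uM top dose. Substrate-product separation by mobility shift with fluorescence detection, 1 h post-dosing; DMSO baseline.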

Experiment [6] has as its target human MAP Kinase-Activated Protein Kinase 2 (MAPKAPK2), MAPKAPK2 (gene 9261) (UniProt P49137). The experiment in a line: NVS_ENZ_hMAPKAPK2: NovaScreen (NVS) Enzymatic Assay for human MAP Kinase-Activated Protein Kinase 2 (MAPKAPK2) (AID 2283178). The essentials: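 Chemicals screened in duplicate at 25 uM, then to 50 uM top concentration in concentration-response, against recombinant human MAPKAPK2; substrate conversion read 1 hr post-dosing by fluorescence after electrophoretic mobility-shift separation, loss-of-signal relative to DMSO.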

The target of experiment [7] is human Ephrin type-A Receptor 2 (EphA2), EPHA2 (gene 1969) (UniProt P29317). The experiment in a line: NVS_ENZ_hEphA2: NovaScreen (NVS) Enzymatic Assay for human Ephrin type-A Receptor 2 (EphA2) (AID 2283155). The method, boiled down:
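Enzyme activity of recombinant EphA2 read by fluorescence after mobility-shift separation, 1 h after dosing. Chemicals first tested at 25 uM (duplicate); those passing threshold run as concentration series, top 50 uM, single replicate, relative to DMSO.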

Experiment [8] concerns the target human Ephrin type-A Receptor 1 (EphA1), EPHA1 (gene 2041) (UniProt P21709). The experiment in a line: NVS_ENZ_hEphA1: NovaScreen (NVS) Enzymatic Assay for human Ephrin type-A Receptor 1 (EphA1) (AID 2283158).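 Note: activity is signal loss versus DMSO meaning EphA1 kinase inhibition.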 The essentials:
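Cell-free kinase activity with recombinant protein, 1 hour after dosing; product separated by electrophoretic mobility shift, fluorescence read. Primary screen at 25 uM in duplicate; hits run as concentration-response up to 50 uM, relative to DMSO.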

For experiment [9], the target named is human Fibroblast Growth Factor Receptor 1 (FGFR1), FGFR1 (gene 2260) (UniProt P11362). Description: NVS_ENZ_hFGFR1: NovaScreen (NVS) Enzymatic Assay for human Fibroblast Growth Factor Receptor 1 (FGFR1) (AID 2283159). The essentials: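 Cell-free recombinant kinase with fluorescent substrate, product separated by electrophoretic mobility shift; read 1 hour after dosing, loss of signal relative to DMSO. Initial screen in duplicate at 25 uM, actives followed in concentration series.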
Sequence of human Fibroblast Growth Factor Receptor 1 (FGFR1), FGFR1 (gene 2260) (P11362 whole entry, looked up): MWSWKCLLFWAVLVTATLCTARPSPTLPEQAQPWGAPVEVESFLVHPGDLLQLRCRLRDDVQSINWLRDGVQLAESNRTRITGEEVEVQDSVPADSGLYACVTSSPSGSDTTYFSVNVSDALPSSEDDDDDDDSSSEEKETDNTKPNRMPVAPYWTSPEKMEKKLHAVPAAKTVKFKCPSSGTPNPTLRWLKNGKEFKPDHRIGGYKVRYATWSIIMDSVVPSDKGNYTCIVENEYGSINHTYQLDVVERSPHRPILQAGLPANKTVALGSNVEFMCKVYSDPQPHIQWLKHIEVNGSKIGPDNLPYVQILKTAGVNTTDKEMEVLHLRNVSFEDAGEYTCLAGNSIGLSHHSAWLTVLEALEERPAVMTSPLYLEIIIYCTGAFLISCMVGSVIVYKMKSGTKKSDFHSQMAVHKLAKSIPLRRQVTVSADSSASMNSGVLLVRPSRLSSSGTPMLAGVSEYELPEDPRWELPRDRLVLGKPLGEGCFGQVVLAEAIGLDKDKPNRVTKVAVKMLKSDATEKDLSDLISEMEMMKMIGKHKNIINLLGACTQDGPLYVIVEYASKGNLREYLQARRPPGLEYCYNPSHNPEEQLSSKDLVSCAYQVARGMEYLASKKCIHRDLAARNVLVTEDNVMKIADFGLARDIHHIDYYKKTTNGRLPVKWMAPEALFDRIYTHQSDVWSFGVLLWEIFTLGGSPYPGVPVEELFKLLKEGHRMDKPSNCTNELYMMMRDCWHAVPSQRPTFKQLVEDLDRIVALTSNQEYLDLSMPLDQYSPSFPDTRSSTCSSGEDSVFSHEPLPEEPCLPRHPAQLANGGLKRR

For experiment [10], the target named is human Mitogen-Activated Protein Kinase 1 (MAPK 1), MAPK1 (gene 5594) (UniProt P28482). Description: NVS_ENZ_hMAPK1: NovaScreen (NVS) Enzymatic Assay for human Mitogen-Activated Protein Kinase 1 (MAPK 1) (AID 2283175). The method, boiled down:
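Cell-free recombinant human MAPK1 enzymatic assay, fluorescence/electrophoretic mobility shift read at 1 h; loss of signal vs DMSO. Primary screen in duplicate at 25 uM; actives (e.g. ≥30% inhibition) run as concentration-response up to 50 uM.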

The target in experiment [11] is Mitogen-activated protein kinase 3 (Homo sapiens) (UniProt P27361). Description: NVS_ENZ_hMAPK3: NovaScreen (NVS) Enzymatic Assay for human Mitogen-Activated Protein Kinase 3 (MAPK 3) (AID 2283177). The essentials:
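Chemicals were first tested in duplicate at 25 uM, with hits re-run as concentration series (max 50 uM). Recombinant enzyme activity, measured 1 h post-dose in a cell-free format, was read by fluorescence/mobility shift relative to DMSO.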

The target of experiment [12] is human Matrix Metalloproteinase-7 (MMP7), MMP7 (gene 4316) (UniProt P09237). The experiment in a line: NVS_ENZ_hMMP7: NovaScreen (NVS) Enzymatic Assay for human Matrix Metalloproteinase-7 (MMP7) (AID 2283183). The method, boiled down:
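Compounds first tested at 25 uM in duplicate, then at up to 50 uM in concentration series if active. Protease activity measured by fluorescence intensity 1 h after dosing, with fitting relative to DMSO.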

Experiment [13] addresses human FYN Proto-Oncogene, Src family Tyrosine Kinase (Fyn), FYN (gene 2534) (UniProt P06241). The experiment in a line: NVS_ENZ_hFyn: NovaScreen (NVS) Enzymatic Assay for human FYN Proto-Oncogene, Src family Tyrosine Kinase (Fyn) (AID 2283161). The method, boiled down:
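Cell-free kinase activity read by fluorescence after mobility-shift separation of substrate and product, 1 h post-dose. Initial single concentration 25 uM in duplicate, then concentration-response follow-up; DMSO baseline.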

The target in experiment [14] is human MET Proto-Oncogene, Receptor Tyrosine Kinase (MET), MET (gene 4233) (UniProt P08581). The experiment in a line: NVS_ENZ_hMet: NovaScreen (NVS) Enzymatic Assay for human MET Proto-Oncogene, Receptor Tyrosine Kinase (MET) (AID 2283180). The essentials:
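Hits from a 25 uM duplicate screen were retested in concentration series up to 50 uM. Enzyme activity was measured by fluorescence after electrophoretic separation of product from substrate, 1 h after compound addition, relative to DMSO.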

The target in experiment [15] is Collagenase 3 (Homo sapiens) (UniProt P45452). Description: NVS_ENZ_hMMP13: NovaScreen (NVS) Enzymatic Assay for human Matrix Metalloproteinase-13 (MMP13) (AID 2283182). The essentials: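 Recombinant MMP13 cleaving fluorescent substrate, cell-free, measured 1 h after dosing. Primary duplicate screen at 25 uM; actives tested in concentration-response up to 50 uM; loss of signal relative to DMSO.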

Experiment [16] deals with Protein deacetylase HDAC6 (Homo sapiens) (UniProt Q9UBN7). The experiment in a line: NVS_ENZ_hHDAC6: NovaScreen (NVS) Enzymatic Assay for human Histone Deacetylase 6 (HDAC6) (AID 2283164). The method, boiled down: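 Concentration-response runs up to 50 uM followed a duplicate 25 uM single-point screen. Deacetylase activity of recombinant human HDAC6 read by fluorescence after 1 h, with mobility-shift separation of substrate and product; DMSO as baseline.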

Each structure is given as a SMILES string. Records with an inconclusive call do not appear. A structure can be active in one record and inactive in another. The source made the active and inactive calls. Rule for the calls: active = hit-call score of the fitted dose curve at least 0.9, where 1 is the maximum; inconclusive = response in the unintended direction; inactive = score below 0.9.

Usually AC50 stands for the midpoint of the concentration-response curve, whichever way the signal moves.

Sequence of human Ephrin type-A Receptor 2 (EphA2), EPHA2 (gene 1969) (P29317 whole entry, looked up): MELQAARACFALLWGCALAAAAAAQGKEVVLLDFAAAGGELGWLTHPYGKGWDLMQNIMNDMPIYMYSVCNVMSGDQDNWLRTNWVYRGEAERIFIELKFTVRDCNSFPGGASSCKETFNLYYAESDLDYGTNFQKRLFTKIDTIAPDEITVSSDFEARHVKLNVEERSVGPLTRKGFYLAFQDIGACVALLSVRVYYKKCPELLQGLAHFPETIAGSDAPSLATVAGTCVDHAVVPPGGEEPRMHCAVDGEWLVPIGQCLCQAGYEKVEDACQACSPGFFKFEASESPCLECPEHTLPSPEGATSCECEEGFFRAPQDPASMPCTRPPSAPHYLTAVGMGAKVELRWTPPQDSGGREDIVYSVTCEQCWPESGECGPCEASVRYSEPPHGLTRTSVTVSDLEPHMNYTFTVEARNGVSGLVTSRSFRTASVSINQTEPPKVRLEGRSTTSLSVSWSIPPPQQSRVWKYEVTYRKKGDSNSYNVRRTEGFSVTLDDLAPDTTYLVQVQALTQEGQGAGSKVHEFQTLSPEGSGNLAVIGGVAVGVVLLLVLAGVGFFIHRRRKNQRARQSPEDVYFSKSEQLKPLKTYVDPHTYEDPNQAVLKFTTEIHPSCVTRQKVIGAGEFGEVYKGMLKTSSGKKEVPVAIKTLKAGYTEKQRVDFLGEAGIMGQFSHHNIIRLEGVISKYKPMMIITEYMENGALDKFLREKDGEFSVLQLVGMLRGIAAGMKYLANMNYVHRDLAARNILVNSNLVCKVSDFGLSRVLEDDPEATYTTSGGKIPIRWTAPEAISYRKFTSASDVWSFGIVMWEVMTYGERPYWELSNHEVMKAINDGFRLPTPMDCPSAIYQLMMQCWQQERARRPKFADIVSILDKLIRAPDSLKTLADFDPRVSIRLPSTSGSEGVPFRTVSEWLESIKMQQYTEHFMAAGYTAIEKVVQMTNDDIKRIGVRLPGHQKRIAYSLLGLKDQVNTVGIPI
Sequence of human Ephrin type-A Receptor 1 (EphA1), EPHA1 (gene 2041) (P21709 whole entry, looked up): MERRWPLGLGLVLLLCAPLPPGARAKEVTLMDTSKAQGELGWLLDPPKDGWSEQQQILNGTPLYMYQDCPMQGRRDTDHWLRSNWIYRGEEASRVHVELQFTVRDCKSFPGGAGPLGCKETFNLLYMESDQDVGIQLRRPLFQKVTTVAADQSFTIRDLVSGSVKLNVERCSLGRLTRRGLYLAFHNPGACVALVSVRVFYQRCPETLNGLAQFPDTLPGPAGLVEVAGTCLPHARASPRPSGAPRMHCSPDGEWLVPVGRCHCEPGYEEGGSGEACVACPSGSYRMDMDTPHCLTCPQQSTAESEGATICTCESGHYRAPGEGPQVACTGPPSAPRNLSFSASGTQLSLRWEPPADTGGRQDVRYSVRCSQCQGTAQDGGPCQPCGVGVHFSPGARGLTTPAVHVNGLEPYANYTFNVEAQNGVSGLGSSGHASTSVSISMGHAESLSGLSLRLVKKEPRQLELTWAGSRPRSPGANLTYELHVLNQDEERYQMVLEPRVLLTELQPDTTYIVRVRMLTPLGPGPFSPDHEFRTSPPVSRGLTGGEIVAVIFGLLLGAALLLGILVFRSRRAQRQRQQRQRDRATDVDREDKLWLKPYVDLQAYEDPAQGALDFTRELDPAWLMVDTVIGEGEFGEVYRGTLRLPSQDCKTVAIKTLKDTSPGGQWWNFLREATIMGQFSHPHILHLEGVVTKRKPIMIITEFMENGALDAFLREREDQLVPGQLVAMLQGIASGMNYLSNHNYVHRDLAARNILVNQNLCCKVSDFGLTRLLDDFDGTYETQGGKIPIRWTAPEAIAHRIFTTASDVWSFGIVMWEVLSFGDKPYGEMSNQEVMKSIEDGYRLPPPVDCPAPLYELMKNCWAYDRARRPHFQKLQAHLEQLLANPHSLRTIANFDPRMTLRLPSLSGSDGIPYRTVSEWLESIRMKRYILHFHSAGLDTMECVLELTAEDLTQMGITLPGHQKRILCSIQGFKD
Sequence of human Matrix Metalloproteinase-7 (MMP7), MMP7 (gene 4316) (P09237 whole entry, looked up): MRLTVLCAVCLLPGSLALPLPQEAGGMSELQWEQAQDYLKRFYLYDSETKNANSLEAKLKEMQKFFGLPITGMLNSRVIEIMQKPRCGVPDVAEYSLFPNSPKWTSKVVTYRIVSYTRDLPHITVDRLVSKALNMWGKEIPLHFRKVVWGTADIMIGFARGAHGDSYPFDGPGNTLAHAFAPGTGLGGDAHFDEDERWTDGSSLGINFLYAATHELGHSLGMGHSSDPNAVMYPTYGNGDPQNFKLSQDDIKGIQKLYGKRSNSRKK
Sequence of human MAP Kinase-Activated Protein Kinase 2 (MAPKAPK2), MAPKAPK2 (gene 9261) (P49137 whole entry, looked up): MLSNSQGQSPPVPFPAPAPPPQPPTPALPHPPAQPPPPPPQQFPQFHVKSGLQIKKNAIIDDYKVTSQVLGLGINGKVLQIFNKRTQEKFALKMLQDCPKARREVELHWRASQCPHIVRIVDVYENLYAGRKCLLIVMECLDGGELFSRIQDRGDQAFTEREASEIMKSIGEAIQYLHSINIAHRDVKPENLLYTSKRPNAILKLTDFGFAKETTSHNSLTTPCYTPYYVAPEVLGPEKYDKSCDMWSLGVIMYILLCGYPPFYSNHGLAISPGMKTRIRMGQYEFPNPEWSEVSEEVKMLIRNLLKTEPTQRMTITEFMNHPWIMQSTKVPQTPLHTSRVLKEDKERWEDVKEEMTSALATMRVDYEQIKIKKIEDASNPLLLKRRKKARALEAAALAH

For the molecule `COP(=O)(OC)OC=C(Cl)Cl`, the AC50 in [1] was 7.13 µM (active).
Regarding `O=C(O)COc1ccc(Cl)cc1Cl`, in experiment [2], the result was inactive.
Take `CCC(C)(C)C(=O)OC1=C(c2ccc(Cl)cc2Cl)C(=O)OC12CCCCC2`: in [3], the call was inactive.
Consider `COC(=O)c1ccccc1CS(=O)(=O)NC(=O)Nc1nc(OC)cc(OC)n1`, for which the molecule was classed as inactive in experiment [4] and in [5].
`Cc1cc(C)nc(NC(=O)NS(=O)(=O)c2ccccc2C(=O)OC2COC2)n1`: the AC50 in [6] was 18.6 µM (active).
On to `CNC(=O)/C=C(\C)OP(=O)(OC)OC`, for which the AC50 in experiment [1] is 18.3 µM (active).
On to `CNC(=O)CSP(=S)(OC)OC`, for which the molecule was classed as inactive in [7], in [8] and in [9].
As to `Oc1cc(Cl)ccc1Oc1ccc(Cl)cc1Cl`, the molecule was classed as inactive in experiment [7], in experiment [9], in experiment [5], in experiment [10], in experiment [11] and in experiment [12]. For the same molecule, in [3], the molecule was classed as inactive. For the same molecule, in experiment [12], the AC50 is 13 µM (active).
In the case of `CC(C)(C)C(O)C(Oc1ccc(Cl)cc1)n1cncn1` (configuration not stated), the result in experiment [9] and in experiment [5] was inactive.
With `CC(C)N(C(=O)COc1nnc(C(F)(F)F)s1)c1ccc(F)cc1`, the AC50 in experiment [1] is 11.8 µM (active).
`COP(=S)(OC)Oc1ccc([N+](=O)[O-])cc1`: in [1], the result was inactive.
Consider `O=[N+]([O-])/N=C1\NCCN1Cc1ccc(Cl)nc1`, for which the molecule was called inactive in [7], in experiment [8] and in experiment [11].
Regarding `O=C(O)C(F)(F)C(F)(F)C(F)(F)C(F)(F)C(F)(F)C(F)(F)C(F)(F)F`, the molecule was called inactive in experiment [13], in experiment [2], in [4], in experiment [6], in experiment [14] and in experiment [15].
As to `COC(=O)c1ccccc1S(=O)(=O)NC(=O)Nc1nc(C)nc(OC)n1`, the result in experiment [15] was inactive.
For `O=C(Nc1ccccc1)Nc1cnns1`, the molecule was classed as inactive in [15].
On to `CNC(=O)Oc1cccc(N=CN(C)C)c1`, for which the outcome in experiment [1] was inactive.
Consider `ClC1C(Cl)C(Cl)C(Cl)C(Cl)C1Cl` (configuration not stated), for which the outcome in experiment [8] and in [9] was inactive. Moreover, the AC50 in experiment [16] was 0.00517 µM (active).
